Screening results as filed in PubChem BioAssay.
HTT cytoprotect – qHTS Multiplex Assay to Identify Dual Action Probes in a Cell Model of Huntington: Cytoprotection (ATP); PC12 HTT-Q103 induced, cytoprotection, ATP luminescence, 40 h; Potency, µM (highest dose often 56.4 µM), for the others: cytoprotection (ATP increase), actives largely listed as activators; hit rate 0.14% among 230,000; AID 1471, 2008; active = well fitted curve in the direction sought with a large enough effect; inconclusive = small, poorly fitted or top-dose-only effect, or another doubt; inactive = no such curve, though single readings can be large; an effect the other way counts as inactive or inconclusive; note: % of control where 0% means no effect; nearly all actives have a fitted effect of over 45% in size
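Huntington model: PC12 line, ecdysone-inducible HTTQ103 exon1–GFP, tebufenozide 100 nM. Test articles in a dose series. Endpoint luminescence from cellular ATP.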
KDM4E inh – qHTS Assay for Inhibitors of Human Jumonji Domain Containing 2E (JMJD2E). Potency, µM (doses to about 57.1 µM), for inactives: top-dose activity change, negative = inhibition, hits mostly inhibitors. hit rate 1.6% among 230,000. Lysine-specific demethylase 4E (Homo sapiens), B2RXH2. JMJD2E catalytic domain, FDH-coupled NADH fluorescence (FDH is formaldehyde dehydrogenase);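 note: 0% = wells with enzyme and -100% = buffer wells without enzyme; nearly all actives have a fitted effect of over 50% in size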
Target sequence (B2RXH2 1-337 limits assumed): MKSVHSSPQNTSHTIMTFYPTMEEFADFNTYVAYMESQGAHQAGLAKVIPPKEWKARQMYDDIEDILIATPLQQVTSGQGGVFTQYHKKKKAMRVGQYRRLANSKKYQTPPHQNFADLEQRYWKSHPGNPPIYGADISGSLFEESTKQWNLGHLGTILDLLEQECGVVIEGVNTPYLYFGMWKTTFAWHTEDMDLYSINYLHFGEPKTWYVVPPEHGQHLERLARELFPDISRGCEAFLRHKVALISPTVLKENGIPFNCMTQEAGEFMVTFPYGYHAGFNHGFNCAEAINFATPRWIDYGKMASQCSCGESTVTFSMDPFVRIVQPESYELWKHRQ
LMNA splice mod – qHTS Assay for Modulators of Lamin A Splicing. HeLa LMNA splicing GFP/RFP minigene ratio, 48 h. Potency, µM (titrated, usually from 46.1 µM), inactives show at the highest dose ratio change, negative = inhibition, usual class: inhibitors. hit rate 0.01% among 200,000; active = well fitted inhibition curve with a large enough effect in the signal ratio, with a control signal flat, not every such curve was filed as active; inconclusive = small, poorly fitted or top-dose-only effect, or effect the other way, or a change in a side signal; the % refers to the signal ratio; note: % is set by controls: 0 for no effect and ±100 for the full control effect
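S3 HeLa cells stably expressing lamin A-EGFP splicing minigene plus DsRed2, 600 cells/well, 48 h compound exposure at 37C. Laser-scanning cytometry; analysed as GFP (500-530 nm)/RFP (575-640 nm) total intensity ratio; 0.5% DMSO vehicle.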
HPGD inh – qHTS Assay for Inhibitors of HPGD (15-Hydroxyprostaglandin Dehydrogenase) | 15-hydroxyprostaglandin dehydrogenase [NAD(+)] (Homo sapiens), P15428 | purified HPGD, NADH fluorescence kinetic, PGE2 substrate | Potency, µM, for inactives: at the highest dose activity change, negative = inhibition, most hits filed as inhibitors | hit rate 4.3% among 150,000 | AID 894, 2007; note: % is set by controls: 0 for no effect and ±100 for the full control effect
Target sequence (P15428 whole entry, looked up): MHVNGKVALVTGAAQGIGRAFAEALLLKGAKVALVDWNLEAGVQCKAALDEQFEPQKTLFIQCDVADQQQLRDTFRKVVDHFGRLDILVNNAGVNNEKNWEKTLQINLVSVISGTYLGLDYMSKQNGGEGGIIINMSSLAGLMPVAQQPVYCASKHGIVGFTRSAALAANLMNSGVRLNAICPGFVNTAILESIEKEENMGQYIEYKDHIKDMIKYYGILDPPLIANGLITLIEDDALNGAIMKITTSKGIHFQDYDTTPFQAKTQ
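20 nM HPGD preincubated 15 min at room temperature with compound in 50 mM Tris-HCl pH 8, 0.01% Tween 20. Started with 1 mM NAD+ and 30 uM prostaglandin E2; NADH fluorescence (360/450 nm) read 5 times over 30-s intervals, last minus first.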
ALDH1A1 inh – qHTS Assay for Inhibitors of Aldehyde Dehydrogenase 1 (ALDH1A1). Aldehyde dehydrogenase 1A1 (Homo sapiens), P00352. Purified ALDH1A1, NADH fluorescence, propionaldehyde substrate. Potency, µM (highest dose often 75.3 µM), for inactives: top-dose activity, negative = inhibition, most hits filed as inhibitors. hit rate 7.3% among 220,000. AID 1030, 2008;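 note: plate controls were no enzyme wells and a reference inhibitor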
HTT aggregate – qHTS Multiplex Assay to Identify Dual Action Probes in a Cell Model of Huntington: Aggregate Formation (GFP); hit rate 1.1% among 220,000; PC12 HttQ103-GFP aggregates, Acumen cytometry, 40 h; Potency, µM (doses to about 46.1 µM), without a hit: at the highest dose activity change, negative = inhibition, usual class: inhibitors; active = well fitted curve in the direction sought with a large enough effect; inconclusive = small, poorly fitted or top-dose-only effect, or another doubt; inactive = no such curve, though single readings can be large; an effect the other way counts as inactive or inconclusive; note: % is set by controls: 0 for no effect and ±100 for the full control effect; nearly all actives have a fitted effect of over 60% in size
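Aggregates are detected as GFP objects 1–25 µm with signal 6 STDEV over background in lysates of induced PC12 cells. These carry Huntingtin exon 1 with 103 glutamines fused to GFP under an ecdysone promoter; compounds titrated.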
Active calls of the source: *; [ ] = remark or other dose. Most compounds without a hit are left out; they make up all but 9.2% or so of the library. Unless noted, calls come from the whole dose curve; as a rule, active = well fitted inhibition curve with a large enough effect (not every such curve was filed as active); inconclusive = small, poorly fitted or top-dose-only effect, or another doubt; inactive = no such curve, though single readings can be large or run the other way. Potency is the fitted concentration of half-maximal effect.

`Cc1ccccc1N1CCN(C2=NC(=O)/C(=C\c3cccs3)S2)CC1` gave HTT cytoprotect 33%[10 µM], KDM4E inh 0%, LMNA splice mod inconclusive, HPGD inh 25µM*, ALDH1A1 inh 16µM* and HTT aggregate 10%.
`CCOC(=O)CC(=O)CSc1ccc2nnc(-c3ccc(C)cc3)n2n1` gave HTT cytoprotect -7%, KDM4E inh inconclusive, LMNA splice mod 10%, HPGD inh 13µM*, ALDH1A1 inh -10% and HTT aggregate -27%.
`c1ccc(Cc2nnc(N3CCOCC3)c3ccccc23)cc1` gave HTT cytoprotect -17%, KDM4E inh -5%, LMNA splice mod 5%, HPGD inh 25µM*, ALDH1A1 inh -4% and HTT aggregate 0%[9.22 µM].
`c1ccc(-c2csc(Nc3ccc4c(c3)OCCO4)n2)cc1` gave HTT cytoprotect -51%, KDM4E inh -6%, LMNA splice mod inconclusive, HPGD inh -21%, ALDH1A1 inh 24µM* and HTT aggregate -8%.
COc1cc(OC)c(NC(=S)Nc2cccc(C)c2)cc1Cl was read as KDM4E inh 2%, LMNA splice mod -12%, HPGD inh 16µM*, ALDH1A1 inh inconclusive and HTT aggregate 19%.
Screening COc1cc(C(=O)NCC(c2cccs2)S(=O)(=O)c2cccs2)cc(OC)c1OC (stereo not drawn) returned LMNA splice mod -5%[46 µM].
Screening O=C(Nc1ccccn1)C(NS(=O)(=O)c1cccc2nsnc12)c1ccccc1 (stereo not drawn) returned HTT cytoprotect -47%[10 µM], KDM4E inh -1%, LMNA splice mod 18%, HPGD inh 32µM*, ALDH1A1 inh inconclusive and HTT aggregate inconclusive.
O=C(CSc1nc2ccccc2s1)NCc1ccc2c(c1)OCO2 was read as HTT cytoprotect 3%[10 µM], KDM4E inh -4%, LMNA splice mod -18%, HPGD inh 32µM*, ALDH1A1 inh 14µM* and HTT aggregate -6%.
For COc1cc2c(cc1OC)CN(C(=S)Nc1ccc(C)cc1C)CC2 the results were HTT cytoprotect -11%[10 µM], KDM4E inh 3%, LMNA splice mod -7%, HPGD inh -18%, ALDH1A1 inh 18% and HTT aggregate -15%.
CCc1cccc(NC(=O)c2ccc(CN3C(=O)C(C)=C(c4ccc(OC)cc4)S3(=O)=O)cc2)c1 was read as LMNA splice mod -7%[46 µM].
Screening CC(C)=C1C2CCC1C1C(=O)N(c3ccc4c(c3)OCO4)C(=O)C21 (stereo not drawn) returned HTT cytoprotect 23%[10 µM], KDM4E inh 6%, LMNA splice mod 10%, HPGD inh -4%, ALDH1A1 inh -4% and HTT aggregate 12%.
Cc1ccc(NC(=O)COC(=O)Cn2cnc3c2c(=O)n(C)c(=O)n3C)cc1Cl was read as HTT cytoprotect -23%, KDM4E inh -6%, ALDH1A1 inh 8% and HTT aggregate 3%.
`CCOc1ccccc1NC(=S)N1CCC(NC(=O)C(C)(C)C)CC1` gave HTT cytoprotect 1%[10 µM], KDM4E inh 3%, ALDH1A1 inh -8% and HTT aggregate 9%[9.22 µM].
Screening CCSCc1nnc(SCC(=O)Nc2cccc(C(C)=O)c2)n1C returned HTT cytoprotect 5%, KDM4E inh -42%, LMNA splice mod 0%[46 µM], ALDH1A1 inh 6% and HTT aggregate 11%.
`Nc1nc(N)nc(-c2ccc(Oc3ccccc3)cc2)n1` gave HTT cytoprotect -1%, KDM4E inh 6%, LMNA splice mod 21%, HPGD inh -27%, ALDH1A1 inh -15% and HTT aggregate -5%.
`COc1ccc(Cl)cc1NC(=O)Cn1c(=O)n2nc(C)nc2c2ccccc21` gave HTT cytoprotect -26%, KDM4E inh -1%, LMNA splice mod -9%, HPGD inh -21%, ALDH1A1 inh 7.9µM* and HTT aggregate 17%.
O=C(Nc1nc(-c2ccccn2)cs1)c1ccc(Br)s1 was read as HTT cytoprotect -51%, KDM4E inh inconclusive, LMNA splice mod inconclusive, HPGD inh -21%, ALDH1A1 inh 7% and HTT aggregate 1.3µM*.
Screening O=C(c1cc(=O)[nH]c2ccccc12)N1CCN(c2ccc([N+](=O)[O-])cc2)CC1 returned HTT cytoprotect 6%[10 µM], KDM4E inh -12%, ALDH1A1 inh 3µM* and HTT aggregate 22%[9.22 µM].
For CCOc1cc2[nH]c(=O)n(CCCC(=O)N(C)Cc3ccccc3)c(=O)c2cc1OCC the results were HTT cytoprotect -12%, KDM4E inh inconclusive, LMNA splice mod 6%[46 µM], ALDH1A1 inh 3% and HTT aggregate 19%.
`Cc1ccccc1C1CC(=O)Oc2ccc(C(C)(C)C)cc21` (stereo not drawn) gave HTT cytoprotect -35%, HPGD inh -4% and ALDH1A1 inh inconclusive.
Cc1cccc(CNc2nc(-c3ccoc3)nc3ccccc23)c1 was read as HTT cytoprotect 0%, KDM4E inh -30%, LMNA splice mod inconclusive, HPGD inh -6% and ALDH1A1 inh -14%.
N#CC1(NC(=O)CN2CCc3ccccc3C2)CCCC1 was read as HTT cytoprotect -2%, KDM4E inh -11%, ALDH1A1 inh inconclusive and HTT aggregate 9%.
Screening COc1ccccc1C(=O)NC(=S)Nc1ccc(N2CCOCC2)c(Cl)c1 returned HTT cytoprotect -34%, KDM4E inh -2%, ALDH1A1 inh 11µM* and HTT aggregate -7%.
